MEKK2 mut-MEK5: MEK5 binding signal on mutant MEKK2 PB1, primary screen, biochemical, multiplex bead flow cytometry, Alexa488-MEK5; Alexa488-MEK5 binding to MEKK2 mutant; percent response, % at 10 µM; actives 0.35% (n = 290,000); AID 1530, 2009; in the data active = percent response above about 24%, passing the limit was not always enough
MEKK3 PB1 HTS: modulators of MEKK3-MEK5 PB1 binding, primary screen, biochemical, wildtype MEKK3, multiplex bead flow cytometry, Alexa488-MEK5 | actives 1.4% (n = 290,000) | AID 1529, 2009 | Mitogen-activated protein kinase kinase kinase 3 (Homo sapiens), Q99759 | bead-based flow cytometry, Alexa488-MEK5 binding to MEKK3; actives lie on both sides; 0 = blocked by unlabeled MEK5, 100 = vehicle | binding response (% of control), % at 10 µM;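 active = binding response more than 3 SD above or below the average of its plate-row segment, actives on both sides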;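 note: Alexa488 bead fluorescence after subtracting the streptavidin-only scavenger bead signal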
Target sequence (Q99759 whole entry, looked up): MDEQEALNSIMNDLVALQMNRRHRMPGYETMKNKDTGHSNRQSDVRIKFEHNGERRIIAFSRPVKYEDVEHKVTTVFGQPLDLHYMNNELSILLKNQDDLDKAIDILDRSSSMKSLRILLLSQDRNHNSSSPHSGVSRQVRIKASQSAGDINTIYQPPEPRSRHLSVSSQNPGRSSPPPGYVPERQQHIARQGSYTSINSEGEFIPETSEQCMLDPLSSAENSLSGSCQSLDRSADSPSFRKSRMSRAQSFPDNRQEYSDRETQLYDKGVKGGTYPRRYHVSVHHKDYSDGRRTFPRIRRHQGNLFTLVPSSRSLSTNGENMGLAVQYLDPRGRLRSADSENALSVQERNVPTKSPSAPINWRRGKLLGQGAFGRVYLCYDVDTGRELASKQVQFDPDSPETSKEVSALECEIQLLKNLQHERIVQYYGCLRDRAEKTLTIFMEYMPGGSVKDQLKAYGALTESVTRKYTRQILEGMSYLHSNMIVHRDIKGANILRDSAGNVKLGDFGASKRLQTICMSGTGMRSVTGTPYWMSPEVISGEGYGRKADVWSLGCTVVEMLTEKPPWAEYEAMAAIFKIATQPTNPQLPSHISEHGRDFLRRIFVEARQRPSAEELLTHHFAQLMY
MEKK2 WT-MEK5: modulators of MEK5 binding to wildtype MEKK2, primary screen, biochemical, multiplex bead flow cytometry, Alexa488-MEK5 | Mitogen-activated protein kinase kinase kinase 2 (Homo sapiens), Q9Y2U5 | Alexa488-MEK5 binding to MEKK2 WT; actives lie on both sides | binding response (% of control), % at 10 µM | actives 1.1% (n = 290,000); in the data active = binding response below about 67% or above about 130%
GRK2 inh: compounds blocking aptamer binding on GRK2 – biochemical, human GRK2, bead flow cytometry, HTS, primary screen. Beta-adrenergic receptor kinase 1 (Homo sapiens), P25098. FAM-aptamer displacement from GRK2. inhibition of aptamer binding, % at 10 µM. actives 0.59% (n = 330,000);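 active = inhibition of aptamer binding above 40%, roughly 3 SD of noise, on plates passing a quality check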;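 note: median bead fluorescence of bound FAM aptamer so fluorescent compounds give negative values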
MEKK2wt confirm: modulators of MEK5 binding to wildtype MEKK2, confirmation, biochemical, single concentration, multiplex bead flow cytometry; shares compounds with MEKK3 PB1 HTS; Alexa488-MEK5 binding to MEKK2 WT; actives lie on both sides; binding response (% of control), % at 10 µM; actives 2.4% (n = 5,900); AID 1892, 2009; in the data active = binding response below about 16% or above about 210%; inactive = in between
MEKK2mut-MEK5: mutant MEKK2 PB1-MEK5 binding signal retest – biochemical, single concentration, multiplex bead flow cytometry, confirmation. AID 1893, 2009. shares compounds with MEKK3 PB1 HTS. percent response, % at 10 µM. actives 2% (n = 5,900). Alexa488-MEK5 binding to MEKK2 mutant; in the data active = percent response mostly above about 71%, no sharp cut-off; inactive = mostly below about 38%;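 note: higher means compound restores mutant binding toward wildtype level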
MEKK3-MEK5 inh: MEKK3 wild-type PB1 binding to MEK5, inhibitors, confirmation, biochemical, bead multiplex flow cytometry, single concentration, wildtype. Alexa488-MEK5 binding to MEKK3; hits give low values. actives 1.8% (n = 5,900). AID 1894, 2009. binding response (% of control), % at 10 µM. shares compounds with MEKK3 PB1 HTS;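 active = binding response below 72% of control, or above a set upper limit, though filed actives all read lower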;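 note: lower values mean stronger disruption of MEK5 binding to MEKK3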
Large screens that a line does not name were inactive (follow-up assays come after a bar, where shown); ! = not active in a repeat; [ ] = remark or other dose. In the library only some 2.5% were active in any assay of this set; here they are far more common.

CCOc1ccc(CNCCc2ccc(S(N)(=O)=O)cc2)cc1	none
Cc1ccc2cc(CN(Cc3ccco3)C(=O)C3CCCCC3)c(=O)[nH]c2c1C	none
COc1ccccc1CNC(=O)N[C@@H](Cc1ccccc1)C(=O)O	none
Brc1ccc(C2=Nc3cccc4cccc(c34)N2)o1	MEKK3 PB1 HTS 142.0 | MEKK2wt confirm inactive | MEKK2mut-MEK5 inactive | MEKK3-MEK5 inh inactive
Oc1c(C=C2N=c3ccccc3=N2)sc(=S)n1C1CCCCC1	MEKK2 WT-MEK5 53![inhibitor] | MEKK2wt confirm inactive | MEKK2mut-MEK5 inactive | MEKK3-MEK5 inh inactive
O=C(NCc1ccc(F)cc1)c1ccc(Cl)c(NC2=NC3CS(=O)(=O)CC3S2)c1 (stereo not drawn)	none
COc1ccc(C(=O)N/N=C/c2sc(N3CCOCC3)nc2-c2ccccc2)cc1OC	none
CC(C)(C)NC(=O)COc1ccc(CNCc2cccnc2)cc1	MEKK3 PB1 HTS 56[inhibitor] | MEKK2wt confirm inactive | MEKK2mut-MEK5 inactive | MEKK3-MEK5 inh inactive
c1ccc2c(c1)nc1n2CCN1CCNC1CCCCC1	none
Cc1ccccc1-c1cc(C(=O)NCc2ccc3c(c2)OCO3)nn1CC1CC(c2cccc([N+](=O)[O-])c2)=NO1 (stereo not drawn)	none (no result: MEKK2 mut-MEK5, MEKK3 PB1 HTS, MEKK2 WT-MEK5)
N=c1n(CCO)c2ccccc2n1CCOc1ccc(Cl)cc1Cl	MEKK2 WT-MEK5 148.0 | MEKK2wt confirm inactive | MEKK2mut-MEK5 inactive | MEKK3-MEK5 inh inactive
O=S(=O)(c1ccc(F)c(F)c1F)N1CCN(C(=S)NC2CC3CCC2C3)CC1 (stereo not drawn)	MEKK3 PB1 HTS 64[inhibitor] | MEKK2wt confirm inactive | MEKK2mut-MEK5 inactive | MEKK3-MEK5 inh inactive
Cc1cc2cc(CNC(=O)c3cccc([N+](=O)[O-])c3)ccc2n1C	MEKK3 PB1 HTS 72[inhibitor] | MEKK2wt confirm inactive | MEKK2mut-MEK5 inactive | MEKK3-MEK5 inh inactive
O=C(NCC1CCCN1S(=O)(=O)c1cccs1)c1cccc(F)c1 (stereo not drawn)	none (no result: MEKK2 mut-MEK5, MEKK3 PB1 HTS, MEKK2 WT-MEK5)
Cc1ccccc1NS(=O)(=O)c1ccc(N2CCCC2=O)cc1	none
CN1CCN(c2ccccc2NC(=O)c2cccc(OCc3ccccc3)c2)CC1	MEKK2 WT-MEK5 137 | MEKK2wt confirm inactive | MEKK2mut-MEK5 inactive | MEKK3-MEK5 inh inactive
CC(C)=C1SC(N2CCCCC2)=NC1=O	none
Cc1nn2c(COc3ccc(NC(=O)c4ccccc4)cc3)nnc2c2ccccc12	MEKK3 PB1 HTS 147.0 | MEKK2wt confirm inactive | MEKK2mut-MEK5 inactive | MEKK3-MEK5 inh inactive
O=C(Nc1ccccc1)c1ccc[n+](Cc2ccc([N+](=O)[O-])cc2)c1	none
CCOC(=O)C(NC(=O)CCl)(Nc1sc(C)c(CC)c1C#N)C(F)(F)F (stereo not drawn)	MEKK3 PB1 HTS 147 | MEKK2wt confirm inactive | MEKK2mut-MEK5 inactive | MEKK3-MEK5 inh inactive
CCc1ccc(OCC(=O)NC(=S)Nc2ccc(F)cc2)c(Br)c1	MEKK3 PB1 HTS 53.0[inhibitor] | MEKK2wt confirm inactive | MEKK2mut-MEK5 inactive | MEKK3-MEK5 inh inactive
C#CCOCCOCCOCCNc1nc(N2CCN(C(=O)[C@H](CCCCN)n3cc([C@@H](N)CO)nn3)CC2)nc(N2CCN(C(=O)[C@H](Cc3cc4ccccc4[nH]3)n3cc([C@@H](N)CC(C)C)nn3)CC2)n1	MEKK2 mut-MEK5 67, MEKK2 WT-MEK5 195 | MEKK2wt confirm inactive | MEKK2mut-MEK5 inactive | MEKK3-MEK5 inh inactive
COc1ccccc1CCNC(=O)CC1C(=O)NCCN1CCCc1ccccc1 (stereo not drawn)	MEKK2 mut-MEK5 26.0, MEKK2 WT-MEK5 138.0 | MEKK2wt confirm inactive | MEKK2mut-MEK5 inactive | MEKK3-MEK5 inh inactive
Cc1nnc(NC(=O)CSc2cn(CCNC(=O)c3ccccc3)c3ccccc23)s1	none
Fc1cc(NCc2ccccc2)nc(NCc2ccccc2)n1	none
CC(C(=O)O)n1c(-c2ccn[nH]2)n[nH]c1=S (stereo not drawn)	none

Compound activity from PubChem.
